Results taken from PubChem BioAssay (EPA / NIEHS).
Calls of active or inactive are those of the source. The calls were made as follows: active = hit-call score of the fitted dose curve at least 0.9, where 1 is the maximum; inactive = score below 0.9.

read-out: Cytochrome P450 (CYP24A1), CYP24A1 (gene 1591); assay: LTEA_HepaRG_CYP24A1: Life Technologies and Expression Analysis (LTEA) Assay for Cytochrome P450 (CYP24A1) using HepaRG (AID 2283478); conditions: mRNA level, 48 h; actives raise or lower the signal
Description: LTEA_HepaRG is a cell based, multiplexed-readout assay that uses HepaRG, a human liver cell line, with measurements taken at 48 hours after chemical dosing on a 96-well plate.LTEA_HepaRG_CYP24A1 is one of 102 assay component(s) measured in the LTEA HepaRG cell culture assay. It is a marker of NR mediated metabolism.Data from the assay component LTEA_HepaRG_CYP24A1 was analyzed into 1 endpoint. This assay endpoint, LTEA_HepaRG_CYP24A1, was analyzed with bidirectional fitting relative to DMSO as the negative control and baseline of activity. Using a type of inducible reporter, measures of mRNA induction for gain or loss-of-signal activity can be used to understand regulation of transcription factor activity. To generalize the intended target to other relatable targets, this assay endpoint is annotated to the cyp intended target family, where the subfamily is xenobiotic metabolism.
A total of 1060 chemcials from the ToxCast library were tested in eight-point concentration-response experiments. Cell culture and cytotoxicity assays were conducted at Thermo Fisher Scientific's Custom Services facility (Madison, WI). A single lot of human HepaRG cells (Thermo Fisher Scientific, Frederick, MD) was used for the cell culture experiments. 96-well format collagen type I coated plates of human HepaRG cells were prepared using established methods. Briefly, cryopreserved HepaRG cells were thawed, plated at a density of approximately 100,000 cells/well in HepaRG Thaw, Plate, and General Purpose media (HPRG770, Thermo Fisher Scientific), and incubated for 48 hours. 0.5% DMSO was selected as vehicle control to balance the requisite need of DMSO in HepaRG cultures to maintain differentiation (for example, baseline metabolism, proportions of hepatocytes vs. cholangiocytes), while enabling further hepatic receptor pathway activation (for example, PXR and CAR) in response to chemical exposure. 48 hours after plating, the culture medium was replaced with HepaRG Serum-Free Incudtion Media. Cells were exposed to each test chemical in duplicate and maintained in CO2 incubators for another 48 hours. Chemical plates were thawed to room temperature and 200x concentrations of treatment groups were prepared. 8-point conentration-reponse curves were made with the highest exposure at 100 uM, followed by half-log dilutions, all in 0.5% DMSO. Each test plate contained variouse controls, induction positive controls (1mM phenobarbital), cytotoxicity positive controls ([…] aflatoxin B1), vehicle controls (0.5% DMSO), and total lysis controls (0.5% DMSO). Cell morphology images were taken using an Essen IncuCyte FLR automated microscope, with six 96-well plates imaged in about 24 minutes. Images were captured and exported and JPEG files. Spent culture media was transfered to black-well plates for the LDH assay, and remaining media was sorted at -80 C for later use. Cells were treated with RLT buffer and frozen until shipped for gene expression analysis. Total RNA was isolated from the cell suspension in 75 uL of Buffer RLT (Qiagen, Germantown, MD 20874) by Quintiles/Expression Analysis (Durham, NC) using a custom isolation procedure. Total RNA from each plate well was transferred to a preamplification plate. Fluidigm's 96.96 Dynamic ArrayTM (Fluidigm, Amsterdam, the Netherlands) technology was used for gene expression analyses by quantitative reverse transcription polymerase chain reaction (qRT-PCR, performed by Quintiles/Expression Analysis, Durham, NC)89. Standard TaqManTM Assays (Applied Biosystems/ThermoFisher Scientific, Foster City, CA) were used to assess the expression of 93 genes selected based on their selectivity and sensitivity to important hepatic receptors known to be modulated by environmental chemicals; importance in human hepatocyte functionality; and hepatotoxicity. […]

| Compound | outcome |
| --- | --- |
| CN(C)CCO | inactive |
| Oc1c(Cl)c(Cl)c(Cl)c(Cl)c1Cl | inactive |
| Clc1ccc(C(Cl)(Cl)Cl)cc1 | inactive |
| Cc1cc2c3c(c1)C(c1ccccc1)=N[C@@H](NC(=O)c1ccncc1)C(=O)N3CC2 | inactive |
| Cc1ccccc1CO[C@@H]1C[C@@]2(C(C)C)CC[C@]1(C)O2 | inactive |
| C1CC2OC2CC1C1CO1 (stereo not given) | inactive |
| C[C@]12CCC(=O)C=C1CC[C@@H]1[C@@H]2CC[C@]2(C)C(=O)CC[C@@H]12 | inactive |
| Clc1ccc(C(c2ccccc2Cl)C(Cl)(Cl)Cl)cc1 (stereo not given) | inactive |
| O=C(NC(=O)c1cc(F)c(F)cc1Cl)Nc1cc(F)ccc1N1CCC(C(=O)O)CC1 | inactive |
| CCOP(=S)(OCC)SCSC(C)(C)C | inactive |
| O=NN(c1ccccc1)c1ccccc1 | inactive |
| Nn1cnnc1 | inactive |
| O=S(=O)(O)C(F)(F)C(F)(F)C(F)(F)C(F)(F)C(F)(F)C(F)(F)F | inactive |
| CCC(C)(c1ccc(O)cc1)c1ccc(O)cc1 | inactive |
| CO/C=C(/C(=O)OC)c1ccccc1COc1cccc(C(F)(F)F)n1 | inactive |
| NS(=O)(=O)C(F)(F)C(F)(F)C(F)(F)C(F)(F)C(F)(F)C(F)(F)C(F)(F)C(F)(F)F | inactive |
| Cc1ccc(O)c(C)c1 | inactive |
| Nc1ccc(-c2ccc(N)cc2)cc1 | inactive |
| Cc1cccc(C)c1N | inactive |
| O=C(O)C(F)(F)C(F)(F)C(F)(F)C(F)(F)C(F)(F)C(F)(F)C(F)(F)C(F)(F)F | inactive |

| Compound | outcome |
| --- | --- |
| CCCCCCCCCC[N+](C)(C)CCCCCCCCCC | inactive |
| N#Cc1ccc(N(CC(N)=O)CC(F)(F)F)cc1C(F)(F)F | inactive |
| Cc1cc(-c2ccc(N)c(C)c2)ccc1N | inactive |
| CC(C)(O)C(=O)Nc1ccc([N+](=O)[O-])c(C(F)(F)F)c1 | inactive |
| Cc1cccc([N+](=O)[O-])c1 | inactive |
| Oc1ccc(Cl)cc1Cl | inactive |
| CC(C)C(=O)OCC(C)(C)C(OC(=O)C(C)C)C(C)C (stereo not given) | inactive |
| O=C(O)C(F)(F)C(F)(F)C(F)(F)C(F)(F)C(F)(F)C(F)(F)C(F)(F)C(F)(F)C(F)(F)F | inactive |
| CC#Cc1cc(C)nc(Nc2ccccc2)n1 | inactive |
| CCOC(=O)C(O)(c1ccc(Cl)cc1)c1ccc(Cl)cc1 | inactive |
| C[C@]12CCC(=O)C=C1CC[C@@H]1[C@@H]2CC[C@@]2(C)[C@H]1CC[C@]2(C)O | inactive |
| CC1=C2C[C@H]3[C@@H](CC=C4C[C@@H](O)CC[C@@]43C)[C@@H]2CC[C@]12O[C@@H]1C[C@H](C)CN[C@H]1[C@H]2C | inactive |
| C=CC(=O)NCNC(=O)C=C | inactive |
| CC(c1ccc(O)cc1)(c1ccc(O)cc1)c1ccc(O)cc1 | inactive |
| ClC1=C(Cl)[C@]2(Cl)[C@@H]3[C@H]4C[C@H]([C@@H]5O[C@H]45)[C@@H]3[C@@]1(Cl)C2(Cl)Cl | inactive |
| O=C(NC(=O)c1c(F)cccc1F)Nc1cc(Cl)c(OC(F)(F)C(F)F)c(Cl)c1 | inactive |
| CCCCCCCCOC(=O)c1ccccc1C(=O)OCCCCCCCC | inactive |
| CCC(C)c1cc([N+](=O)[O-])cc([N+](=O)[O-])c1O (stereo not given) | inactive |
| CCC(=O)O[C@H]1CC[C@H]2[C@@H]3CCC4=CC(=O)CC[C@]4(C)[C@H]3CC[C@]12C | inactive |
| Cc1ccccc1O | inactive |
